Assay results published in PubChem BioAssay (EPA / NIEHS).
Several values for one entry are separate records, joined by “and”; a condition that tells them apart may be missing. Identical values can stand only once. Some compounds were tested as several samples or in several runs, with calls that do not always agree. Activity calls are given as the source filed them. The calls were made as follows: active = hit-call score of the fitted dose curve at least 0.9, where 1 is the maximum; inactive = score below 0.9.

Experiments:
[1] = read-out: Interleukin-6 (IL6), IL6 (gene 3569); test: BSK_CASM3C_IL6: BioMAP Diversity Plus: CASM3C Assay for Interleukin-6 (IL6) Biomarker Activity for (AID 2283040); settings: primary human coronary artery smooth muscle cells; actives raise or lower the signal
[2] = read-out: Tissue plasminogen activator (tPA), PLAT (gene 5327); test: BSK_BE3C_tPA: BioMAP Diversity Plus: BE3C Assay for Tissue plasminogen activator (tPA) Biomarker Activity (AID 2283041); settings: primary human bronchial epithelial cells; actives raise or lower the signal
Outline: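 Bidirectional curve fitting relative to DMSO defined activity, with tPA detected by ELISA in chemically treated human bronchial epithelial primary cells at 24 hours.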

[3] = read-out: Interleukin-8 (IL8), CXCL8 (gene 3576); test: BSK_CASM3C_IL8: BioMAP Diversity Plus: CASM3C Assay for Interleukin-8 (IL8) Biomarker Activity (AID 2283042); settings: primary human coronary artery smooth muscle cells; actives raise or lower the signal;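 also: IL-8 protein level quantified by ELISA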
[4] = read-out: Human Leukocyte Antigen - DR isotype (HLADR), HLA-DRA (gene 3122); test: BSK_CASM3C_HLADR: BioMAP Diversity Plus: CASM3C Assay for Human Leukocyte Antigen - DR isotype (HLADR) Biomarker Activity (AID 2283043); settings: primary human coronary artery smooth muscle cells; actives raise or lower the signal;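 also: cell-surface HLA-DR protein level quantified by ELISA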
[5] = read-out: Macrophage colony-stimulating factor (MCSF), CSF1 (gene 1435); test: BSK_CASM3C_MCSF: BioMAP Diversity Plus: CASM3C Assay for Macrophage colony-stimulating factor (MCSF) Biomarker Activity (AID 2283044); settings: primary human coronary artery smooth muscle cells; actives raise or lower the signal;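 also: M-CSF protein amount quantified by ELISA after 24 h exposure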
[6] = read-out: Low-density lipoprotein receptor (LDLR), LDLR (gene 3949); test: BSK_CASM3C_LDLR: BioMAP Diversity Plus: CASM3C Assay for Low-density lipoprotein receptor (LDLR) Biomarker Activity (AID 2283045); settings: primary human coronary artery smooth muscle cells; actives raise or lower the signal;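 also: LDLR protein level on the cell surface quantified by ELISA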
[7] = read-out: Monocyte Chemoattractant Protein-1 (MCP1), CCL2 (gene 6347); test: BSK_CASM3C_MCP1: BioMAP Diversity Plus: CASM3C Assay for Monocyte Chemoattractant Protein-1 (MCP1) Biomarker Activity (AID 2283046); settings: primary human coronary artery smooth muscle cells; actives raise or lower the signal;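 also: MCP-1 level quantified by ELISA 24 h after dosing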
[8] = BSK_CASM3C_Proliferation: Cell Proliferation Assessment in the BioMAP Diversity Plus: CASM3C Assay (AID 2283047); settings: primary human coronary artery smooth muscle cells;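 also: sulforhodamine B total protein stain as relative cell number at 560 nm; sub-confluent cells exposed 48 h before staining; fitted both ways against DMSO so gain or loss of cell number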
[9] = read-out: Monokine induced gamma interferon (MIG), CXCL9 (gene 4283); test: BSK_CASM3C_MIG: BioMAP Diversity Plus: CASM3C Assay for Monokine induced gamma interferon (MIG) Biomarker Activity (AID 2283048); settings: primary human coronary artery smooth muscle cells; actives raise or lower the signal;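 also: MIG protein level measured by ELISA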
[10] = read-out: serum amyloid A (SAA), SAA1 (gene 6288); test: BSK_CASM3C_SAA: BioMAP Diversity Plus: CASM3C Assay for serum amyloid A (SAA) Biomarker Activity (AID 2283049); settings: primary human coronary artery smooth muscle cells; actives raise or lower the signal;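 also: SAA protein level quantified by ELISA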

Measured: AC50

C[C@]12C=CC(=O)C=C1CC[C@H]1[C@@H]3C[C@@H](O)[C@](O)(C(=O)CO)[C@@]3(C)C[C@H](O)[C@@]12F
active: [1] 0.356 µM | [3] 0.246 µM | [4] 0.148 µM | [5] 0.417 µM | [7] 0.148 µM | [10] 0.354 µM
inactive: [2] | [6] | [8] | [9]

CCCCCCCC/C=C\CCCCCCCC(=O)OC[C@@H](O)[C@H]1OC[C@H](O)[C@H]1O
inactive: [1] | [2] | [3] | [4] | [5] | [6] | [7] | [8] | [9] | [10]

CCCCCOC(C)=O
inactive: [1] | [2] | [3] | [4] | [5] | [6] | [7] | [8] | [9] | [10]

S=P(N1CC1)(N1CC1)N1CC1
active: [8] 20.9 µM
inactive: [1] | [2] | [3] | [4] | [5] | [6] | [7] | [9] | [10]

CCCC(CCC)C(=O)O
inactive: [1] | [2] | [3] | [4] | [5] | [6] | [7] | [8] | [9] | [10]

OCC(CO)(CO)CO
inactive: [1] | [2] | [3] | [4] | [5] | [6] | [7] | [8] | [9] | [10]

C=CCc1cc(S(=O)(=O)c2ccc(O)c(CC=C)c2)ccc1O
active: [2] 7.78 µM | [3] 17.6 µM | [4] 13.6 µM | [5] 28.2 µM | [6] 32.2 µM | [7] 16.2 µM | [8] 14.3 µM | [9] 31.4 µM | [10] 28.3 µM
inactive: [1]

OC(CCl)CCl
inactive: [1] | [2] | [3] | [4] | [5] | [6] | [7] | [8] | [9] | [10]

CCCOc1ccc(S(=O)(=O)N2CCN(CC)CC2)cc1-c1nc2c(CC)n(Cc3ccccn3)nc2c(=O)[nH]1
active: [4] 3.97 µM
inactive: [1] | [2] | [3] | [5] | [6] | [7] | [8] | [9] | [10]

OCc1ccccc1
inactive: [1] | [2] | [3] | [4] | [5] | [6] | [7] | [8] | [9] | [10]

C=CN1CCCC1=O
inactive: [1] | [2] | [3] | [4] | [5] | [6] | [7] | [8] | [9] | [10]

CCCCOC(=O)c1ccccc1
inactive: [1] | [2] | [3] | [4] | [5] | [6] | [7] | [8] | [9] | [10]

O=C(O)c1ccc2c(c1)nc(C(=O)NC1CCN(C3CC3)CC1)n2Cc1cc(-c2ccc(Cl)s2)on1
inactive: [1] | [2] | [3] | [4] | [5] | [6] | [7] | [8] | [9] | [10]

OC(O)(C(F)C(O)(O)C(F)(F)F)C(F)(F)F
inactive: [1] | [3] | [4] | [5] | [6] | [7] | [8] | [10]
active: [2] 24.6 µM and 20.5 µM | [9] 33.3 µM and 28.2 µM | [10] 49.1 µM

OC(Cn1cncn1)(Cn1cncn1)c1ccc(F)cc1F
inactive: [1] | [2] | [3] | [4] | [5] | [6] | [7] | [8] | [9] | [10]

c1ccc2c(c1)-c1cccc3c1c-2cc1ccccc13
inactive: [1] | [2] | [3] | [4] | [5] | [6] | [7] | [8] | [9] | [10]

NC(=O)NN=Cc1ccc([N+](=O)[O-])o1
inactive: [1] | [2] | [3] | [4] | [5] | [6] | [7] | [8] | [9] | [10]

CCn1nc(C)c2c1C(=O)NCC(c1ccc(O)cc1)=N2
inactive: [1] | [2] | [3] | [4] | [6] | [7] | [9] | [10]
active: [5] 2.51 µM | [8] 10 µM

CCc1cccc(CC)c1N
inactive: [1] | [2] | [3] | [4] | [5] | [6] | [7] | [8] | [9] | [10]

OC[C@H]1O[C@@H]2O[C@H]3[C@H](O)[C@@H](O)[C@@H](O[C@H]4[C@H](O)[C@@H](O)[C@@H](O[C@H]5[C@H](O)[C@@H](O)[C@@H](O[C@H]6[C@H](O)[C@@H](O)[C@@H](O[C@H]7[C@H](O)[C@@H](O)[C@@H](O[C@H]1[C@H](O)[C@H]2O)O[C@@H]7CO)O[C@@H]6CO)O[C@@H]5CO)O[C@@H]4CO)O[C@@H]3CO
inactive: [1] | [2] | [3] | [4] | [5] | [6] | [7] | [8] | [9] | [10]

CC(C)C(=O)Nc1ccc([N+](=O)[O-])c(C(F)(F)F)c1
inactive: [1] | [2] | [3] | [4] | [5] | [7] | [8] | [9] | [10]
active: [6] 4.78 µM

O=C(O)c1cccc(C(=O)O)c1
inactive: [1] | [2] | [3] | [4] | [5] | [6] | [7] | [8] | [9] | [10]

NC(N)=O
inactive: [1] | [2] | [3] | [4] | [6] | [7] | [8] | [9] | [10]

CCCCC(CC)C(=O)OCCOCCOCCOC(=O)C(CC)CCCC (centres undefined)
inactive: [1] | [2] | [3] | [4] | [5] | [6] | [7] | [8] | [9] | [10]

OC[C@H]1O[C@@](CO)(O[C@H]2O[C@H](CO)[C@@H](O)[C@H](O)[C@H]2O)[C@@H](O)[C@@H]1O
inactive: [1] | [2] | [3] | [4] | [5] | [6] | [7] | [8] | [9] | [10]

CCCCCCCCN(C)C
inactive: [1] | [2] | [3] | [4] | [5] | [6] | [7] | [8] | [9] | [10]

FC(F)(F)COC(OCC(F)(F)F)OCC(F)(F)F
inactive: [1] | [2] | [3] | [4] | [5] | [6] | [7] | [8] | [9] | [10]

O=c1[nH]cnc2c1ncn2[C@H]1CC[C@@H](CO)O1
inactive: [1] | [2] | [3] | [4] | [6] | [7] | [8] | [9] | [10]

COc1cc2c(c(OC)c1OC)-c1ccc(OC)c(=O)cc1[C@@H](NC(C)=O)CC2
active: [1] 0.148 µM | [4] 0.43 µM | [8] 0.148 µM
inactive: [2] | [3] | [5] | [6] | [7] | [9] | [10]

NNC(=O)c1ccncc1
inactive: [1] | [2] | [3] | [4] | [5] | [6] | [7] | [8] | [9] | [10]

OCCC(F)(F)C(F)(F)C(F)(F)C(F)(F)F
inactive: [1] | [2] | [3] | [4] | [5] | [6] | [7] | [8] | [9] | [10]

O=S1(=O)CCCO1
inactive: [1] | [2] | [3] | [4] | [5] | [6] | [7] | [8] | [9] | [10]

O=S(=O)(O)CCC(F)(F)C(F)(F)C(F)(F)C(F)(F)C(F)(F)C(F)(F)F
inactive: [1] | [2] | [3] | [4] | [5] | [6] | [7] | [8] | [9] | [10]

OCCNCCO
inactive: [1] | [2] | [3] | [4] | [5] | [6] | [7] | [8] | [9] | [10]

Cc1cccc(O)c1C
inactive: [1] | [2] | [3] | [4] | [5] | [6] | [7] | [8] | [9] | [10]

OCc1c[nH]c2ccccc12
inactive: [1] | [2] | [3] | [4] | [5] | [6] | [7] | [8] | [9] | [10]

OCCOCCOCCO
inactive: [1] | [2] | [3] | [4] | [5] | [6] | [7] | [8] | [9] | [10]

CC(=O)c1ccccc1
inactive: [1] | [2] | [3] | [4] | [5] | [6] | [7] | [8] | [9] | [10]

CCOc1ccc2[nH]cc(C(=O)NCc3ccccc3)c(=O)c2n1
inactive: [1] | [2] | [3] | [4] | [5] | [6] | [7] | [8] | [9] | [10]

CC[C@H](C)C(=O)O[C@H]1C[C@H](O)C=C2C=C[C@H](C)[C@H](CC[C@@H](O)C[C@@H](O)CC(=O)O)[C@H]21
inactive: [1] | [2] | [3] | [4] | [5] | [6] | [7] | [8] | [9] | [10]

O=S(=O)(O)c1ccc(N=Nc2c(O)ccc3cc(S(=O)(=O)O)ccc23)cc1
inactive: [1] | [2] | [3] | [4] | [5] | [6] | [7] | [8] | [9] | [10]
